# Where “and” joins values, the source holds several entries; their conditions need not be identical. Equal values may be shown once.
# Assays:
# Test in all cases: growth inhibition (% activity, log2 RLU normalised to DMSO / staurosporine); higher = more growth inhibition
# Conditions in all cases: 33 µM
# [1] = system: DIPGX29 (H3.3 K27M diffuse intrinsic pontine glioma line)
# Summary of the method: (§1)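 Approved drugs, at a single final concentration of about 33 μM, were applied in triplicate to pHGG cell lines and H9-derived neural stem cells for 7 days at 37 °C, 5% CO2. The growth-inhibition value is the replicate median of log2-transformed CellTiter-Glo luminescence normalised per plate to % activity between solvent and positive control wells.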
# [2] = system: DIPGX37 (H3.3 K27M diffuse intrinsic pontine glioma line)
# Summary of the method: as §1
# [3] = system: DIPGX7 (H3.3 K27M diffuse intrinsic pontine glioma line)
# Summary of the method: as §1
# [4] = system: DIPGX9 (diffuse intrinsic pontine glioma line)
# Summary of the method: as §1
# [5] = system: HGGX39 (paediatric high-grade glioma line)
# Summary of the method: as §1
# [6] = system: HGGX6 (H3.3 G34R paediatric high-grade glioma line)
# Summary of the method: as §1
# [7] = system: HNSC
# Summary of the method: as §1
# [8] = system: SUDIPGIV (diffuse intrinsic pontine glioma line)
# Summary of the method: as §1
# [9] = system: SUDIPGVI (diffuse intrinsic pontine glioma line)
# Summary of the method: as §1
# [10] = system: SUDIPGXIII (diffuse intrinsic pontine glioma line)
# Summary of the method: as §1
Structure (SMILES),growth inhibition [1],growth inhibition [2],growth inhibition [3],growth inhibition [4],growth inhibition [5],growth inhibition [6],growth inhibition [7],growth inhibition [8],growth inhibition [9],growth inhibition [10]
CCOC(CN1CCN(CC(C)C(=O)c2ccccc2)CC1)c1ccccc1 (stereo not given),-0.933%,-1.59%,-1.24%,-0.121%,2.63%,1.64%,-3.21%,-1.87%,-0.901%,13.1%
Cc1cccn2c(=O)c(-c3nnn[nH]3)cnc12,0.15%,-1.28%,-0.946%,0.426%,1.29%,-0.465%,-1.69%,-0.133%,0.709%,1.3%
OC1(c2ccc(Cl)c(C(F)(F)F)c2)CCN(CCCC(c2ccc(F)cc2)c2ccc(F)cc2)CC1,22.5%,-5.49%,5.28%,-1.11%,4.1%,4.08%,71.6%,4.36%,-7.48%,51.7%
NS(=O)(=O)c1cc2c(cc1Cl)NCNS2(=O)=O,-1.36%,-0.293%,-0.977%,0.545%,0.937%,-0.432%,-1.69%,-0.42%,0.531%,1.25%
CCc1cc2c(cc1CC)CC(NC[C@H](O)c1ccc(O)c3[nH]c(=O)ccc13)C2,-0.957%,-0.915%,0.341%,-1.43%,0.343%,-1.65%,23.5%,1.53%,-4.28%,0.665%
CCCc1ncc(C[n+]2ccccc2C)c(N)n1,-4.8%,-1.21%,-0.627%,-2.23%,-2.8%,-3.52%,7.92%,-2.86%,-5.24%,0.241%
NC(CO)C(=O)NNCc1ccc(O)c(O)c1O (stereo not given),-0.675%,0.574%,-0.561%,-0.46%,-0.00682%,2.73%,-2.22%,-0.604%,0.203%,-7.46%
CC(C)[C@H](N)C(=O)OCC(CO)OCn1cnc2c(=O)[nH]c(N)nc21 (stereo not given in full),-0.214%,1.96%,-0.125%,0.141%,0.816%,-2.7%,0.0503%,0.2%,-2.51%,1.45%
CC(C)(Oc1ccc(CCNC(=O)c2ccc(Cl)cc2)cc1)C(=O)O,1.81%,2.31%,1.05%,0.682%,1.23%,1.74%,1.59%,0.843%,2.49%,-16.6%
C[C@H](N[C@@H](CCc1ccccc1)C(=O)O)C(=O)N1CCC[C@H]1C(=O)O,-1.89%,-2.46%,0.194%,-1.9%,-1.61%,-3.59%,-1.1%,-2.75%,-6.88%,-1.42%
COCCCC/C(=N\OCCN)c1ccc(C(F)(F)F)cc1,1.49%,4.31%,1.46%,3.17%,4.47%,-0.782%,-3.83%,2.23%,0.798%,2.91%
CC(=O)N1CCN(c2ccc(OCC3COC(Cn4ccnc4)(c4ccc(Cl)cc4Cl)O3)cc2)CC1 (stereo not given),5.63%,1.48%,11.2%,4.81%,13.3%,9.98%,7.8%,13.7%,7%,12%
CC[C@H]1OC(=O)[C@H](C)[C@@H](O[C@H]2C[C@@](C)(OC)[C@@H](O)[C@H](C)O2)[C@H](C)[C@@H](O[C@@H]2O[C@H](C)C[C@H](N(C)C)[C@H]2O)[C@](C)(O)C[C@@H](C)CN(C)[C@H](C)[C@@H](O)[C@]1(C)O,2.6% and 0.58%,0.972% and 0.639%,2.78% and -0.0129%,0.764% and 1.25%,1.94% and 0.554%,0.417% and 2.15%,-0.827% and -1.61%,-0.232% and -0.687%,-6.26% and 1.06%,1.93% and -0.434%
CCC(=O)O[C@@H](O[P@](=O)(CCCCc1ccccc1)CC(=O)N1C[C@H](C2CCCCC2)C[C@H]1C(=O)O)C(C)C,1.88%,3.74%,2.4%,1.15%,2.87%,2.08%,2.72%,1.26%,3.21%,-1.04%
CC(C)NCC(O)COc1ccc(COCCOC(C)C)cc1 (stereo not given),-3.23%,-0.456%,-0.461%,-0.782%,-1.74%,-3.85%,-7.27%,-3.11%,-2.42%,-1.46%
COc1ccccc1OCCNCC(O)COc1cccc2[nH]c3ccccc3c12 (stereo not given),6.61%,2.55%,3.4%,3.73%,5.74%,4.11%,7.57%,1.9%,5.96%,2.05%
CC(=O)O[C@]1(C(C)=O)CC[C@H]2[C@@H]3C[C@H](C)C4=CC(=O)CC[C@]4(C)[C@H]3CC[C@@]21C,-3.25%,0.463%,-0.594%,-0.287%,-4.12%,-0.715%,31.3%,-4.85%,-6.53%,4.79%
CCCCCCOC(=O)NC(=N)c1ccc(NCc2nc3cc(C(=O)N(CCC(=O)OCC)c4ccccn4)ccc3n2C)cc1,0.869%,2.08%,1.77%,1.32%,1.62%,2.11%,1.37%,0.438%,2.67%,-16.9%
CCC[C@@H]1C[C@@H](C(=O)N[C@@H]([C@H]2O[C@H](SC)[C@H](O)[C@@H](O)[C@H]2O)[C@@H](C)O)N(C)C1,-2.47%,0.84%,-0.347%,0.338%,-0.628%,-0.292%,0.119%,0.1%,-1.6%,0.849%
Oc1c(Cl)cc(Cl)c2cccnc12,4.67%,3.08%,4.55%,5.64%,6.44%,-1.25%,44.3%,3.67%,4.23%,2.6%
CC(C)(S)[C@@H](N)C(=O)O,0.657%,-0.325%,5.5%,-0.781%,0.519%,-2.1%,45.1%,-0.3%,0.273%,-1.43%
CCN[C@@H]1C[C@H](N)[C@@H](O[C@H]2OC(CN)=CC[C@H]2N)[C@H](O)[C@H]1O[C@H]1OC[C@](C)(O)[C@H](NC)[C@H]1O,0.443%,3.8%,2.72%,2.1%,2.39%,-0.182%,8.55%,3.28%,2.97%,2.03%

# Source: the supplement of paper PMC8253809
